From PubChem BioAssay (EPA / NIEHS)
Inconclusive results are not listed. A structure can be active in one record and inactive in another. Active and inactive are the calls of the source. The calls were made as follows, unless noted: active = hit-call score of the fitted dose curve at least 0.9, where 1 is the maximum; inactive = score below 0.9.

Experiments:
[1] = read-out: Monokine induced gamma interferon (MIG), CXCL9 (gene 4283); experiment: BSK_3C_MIG: BioMAP Diversity Plus: 3C Assay for Monokine induced gamma interferon (MIG) Biomarker Activity (AID 2283021); details: primary human endothelial cells (HUVEC); actives raise or lower the signal;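 as to AC50: MIG protein level measured by immunoassay in the treated endothelial cultures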
Summary of the method: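 Read-out is ELISA detection of MIG on human umbilical vein endothelial cells, taken 24 h after dosing. Gain or loss of signal was scored relative to DMSO controls using bidirectional curve fitting.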

[2] = molecular target: human Vitamin D Receptor (VDR), VDR (gene 7421) (UniProt P11473); experiment: ATG_VDR_TRANS: Attagene TRANS-FACTORIAL HepG2 Assay for human Vitamin D Receptor (VDR) (AID 2283022; active = hit-call score of the fitted dose curve at least 0.9, where 1 is the maximum)
human Vitamin D Receptor (VDR), VDR (gene 7421), sequence (P11473 whole entry, looked up, the tested form may be a part): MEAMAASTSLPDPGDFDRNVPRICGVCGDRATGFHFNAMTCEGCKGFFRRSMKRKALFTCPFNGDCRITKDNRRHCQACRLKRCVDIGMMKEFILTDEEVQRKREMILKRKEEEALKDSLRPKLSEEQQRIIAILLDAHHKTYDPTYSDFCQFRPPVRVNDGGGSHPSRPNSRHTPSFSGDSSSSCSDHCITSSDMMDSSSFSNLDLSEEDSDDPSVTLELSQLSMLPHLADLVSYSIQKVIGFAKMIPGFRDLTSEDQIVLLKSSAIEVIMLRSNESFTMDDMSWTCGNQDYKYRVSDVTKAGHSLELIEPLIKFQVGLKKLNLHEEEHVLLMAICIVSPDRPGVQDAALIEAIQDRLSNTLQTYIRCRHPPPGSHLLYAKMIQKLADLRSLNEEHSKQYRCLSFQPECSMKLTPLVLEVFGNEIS
Summary of the method: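 RT-PCR/capillary electrophoresis read-out of reporter mRNA induction in transiently transfected HepG2; 24 h dosing; chimeric NR-Gal4 (TRANS format); gain-of-signal fit against DMSO baseline.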

[3] = BSK_3C_SRB: Viability Assessment in the BioMAP Diversity Plus: 3C Assay (AID 2283023); details: primary human endothelial cells (HUVEC);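 also: fitted both ways against DMSO so a hit may be signal rise or drop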
Summary of the method: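 HUVEC, 24 h post-dose; 10% TCA fix, 0.1% SRB stain, A560 nm. Bidirectional curve fit vs DMSO negative control.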

[4] = read-out: Matrix Metallopeptidase 1 (MMP1), MMP1 (gene 4312); experiment: BSK_BE3C_MMP1: BioMAP Diversity Plus: BE3C Assay for Matrix Metallopeptidase 1 (MMP1) Biomarker Activity (AID 2283024); details: primary human bronchial epithelial cells; actives raise or lower the signal
Summary of the method: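 Human bronchial epithelial cells (BE3C system) exposed to compound for 24 h; MMP1 then quantified by ELISA. Activity was fitted in both directions relative to DMSO.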

[5] = BSK_3C_Vis: BioMAP Diversity Plus: 3C Assay for Morphology Visualization (AID 2283025); details: primary human endothelial cells (HUVEC);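 also: fitted both ways so gain or loss versus DMSO counts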;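 as to AC50: light microscopy image of cell morphology used as background control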
Summary of the method: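 Chemicals were added to primary human umbilical vein endothelium, cells were incubated 24 h, and morphology was then visualized by light microscopy. Gain or loss of signal was fitted bidirectionally relative to DMSO.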

[6] = read-out: Pselectin, SELP (gene 6403); experiment: BSK_4H_Pselectin: BioMAP Diversity Plus: 4H Assay for Pselectin Biomarker Activity (AID 2283026); details: primary human endothelial cells (HUVEC); actives raise or lower the signal
Summary of the method: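 ELISA read-out of P-selectin on human umbilical vein endothelium after 24 h of dosing. Values derive from bidirectional fitting relative to DMSO. Parallel SRB protein staining flagged overt cytotoxicity.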

[7] = BSK_4H_SRB: Viability Assessment in the BioMAP Diversity Plus: 4H Assay (AID 2283027); details: primary human endothelial cells (HUVEC);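 also: cells exposed to compound for 24 h before staining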;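 as to AC50: curves fitted both ways versus DMSO so AC50 may be loss or gain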
Summary of the method: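 Human umbilical vein endothelial cells were dosed with chemical and, after 24 h, fixed with 10% TCA, stained with 0.1% sulforhodamine B, and read at 560 nm to give total protein as a cytotoxicity measure. Bidirectional fitting relative to DMSO control.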

[8] = BSK_BE3C_SRB: Viability Assessment in the BioMAP Diversity Plus: BE3C Assay (AID 2283028); details: primary human bronchial epithelial cells;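 as to AC50: fitted both ways so AC50 may mark signal gain or loss versus DMSO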
Summary of the method: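 Primary human bronchial epithelium; chemical dosing, 24 h; 10% TCA fix, 0.1% SRB stain, A560; bidirectional fit vs DMSO baseline.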

[9] = read-out: Thrombomodulin, THBD (gene 7056); experiment: BSK_3C_Thrombomodulin: BioMAP Diversity Plus: 3C Assay for Thrombomodulin Biomarker Activity (AID 2283029); details: primary human endothelial cells (HUVEC); actives raise or lower the signal
Summary of the method: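 Read-out is ELISA of thrombomodulin on human umbilical vein endothelium 24 h after chemical dosing. Gain or loss of signal is scored relative to DMSO. Overt cytotoxicity is checked in parallel cultures by sulforhodamine B staining.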

[10] = read-out: Urokinase-type plasminogen activator receptor (uPAR), PLAUR (gene 5329); experiment: BSK_4H_uPAR: BioMAP Diversity Plus: 4H Assay for Urokinase-type plasminogen activator receptor (uPAR) Biomarker Activity (AID 2283030); details: primary human endothelial cells (HUVEC); actives raise or lower the signal
Summary of the method: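 HUVEC, 24 h post-dose; uPAR by ELISA; bidirectional fit vs DMSO baseline.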

[11] = read-out: Vascular endothelial growth factor receptor 2 (Homo sapiens) (UniProt P35968); experiment: BSK_4H_VEGFRII: BioMAP Diversity Plus: 4H Assay for Vascular endothelial growth factor receptor 2 (VEGFR2) Biomarker Activity (AID 2283031); details: primary human endothelial cells (HUVEC); actives raise or lower the signal;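 as to AC50: cell-surface VEGFR2 protein level quantified by ELISA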
Summary of the method: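 HUVEC (human primary), 4H system; 24 h post-dose; VEGFRII by ELISA; bidirectional curve fit vs DMSO baseline; gain or loss of signal scored.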

[12] = read-out: Human Leukocyte Antigen - DR isotype (HLADR), HLA-DRA (gene 3122); experiment: BSK_BE3C_HLADR: BioMAP Diversity Plus: BE3C Assay for Human Leukocyte Antigen - DR isotype (HLADR) Biomarker Activity (AID 2283032); details: primary human bronchial epithelial cells; actives raise or lower the signal
Summary of the method: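 ELISA read-out of HLA-DR on human lung bronchial epithelial primary cells, measured 24 h post-dosing. Both increases and decreases were scored relative to DMSO vehicle.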

[13] = read-out: Vascular cell adhesion molecule 1 (VCAM1), VCAM1 (gene 7412); experiment: BSK_4H_VCAM1: BioMAP Diversity Plus: 4H Assay for Vascular cell adhesion molecule 1 (VCAM1) Biomarker Activity (AID 2283033); details: primary human endothelial cells (HUVEC); actives raise or lower the signal
Summary of the method: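 ELISA read-out of VCAM-1 on human umbilical vein endothelium 24 hours after chemical dosing; gain or loss of signal was fitted relative to DMSO, with sulforhodamine B staining of parallel cultures flagging overt cytotoxicity.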

[14] = read-out: Interferon-gamma inducible Protein 10 (IP10), CXCL10 (gene 3627); experiment: BSK_BE3C_IP10: BioMAP Diversity Plus: BE3C Assay for Interferon-gamma inducible Protein 10 (IP10) Biomarker Activity (AID 2283034); details: primary human bronchial epithelial cells; actives raise or lower the signal
Summary of the method: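 Chemical is dosed onto human lung bronchial epithelial primary cells, cultures are incubated 24 h, and IP-10 is then quantified by ELISA. Gain or loss of signal is fitted in both directions relative to DMSO.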

[15] = read-out: Monokine induced gamma interferon (MIG), CXCL9 (gene 4283); experiment: BSK_BE3C_MIG: BioMAP Diversity Plus: BE3C Assay for Monokine induced gamma interferon (MIG) Biomarker Activity (AID 2283035); details: primary human bronchial epithelial cells; actives raise or lower the signal
Summary of the method: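 ELISA read-out of MIG in human lung bronchial epithelial primary cultures, 24 h post-dosing. Bidirectional curve fit vs DMSO baseline.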

[16] = read-out: Transforming growth factor beta 1 (TGFb1), TGFB1 (gene 7040); experiment: BSK_BE3C_TGFb1: BioMAP Diversity Plus: BE3C Assay for Transforming growth factor beta 1 (TGFb1) Biomarker Activity (AID 2283036); details: primary human bronchial epithelial cells; actives raise or lower the signal
Summary of the method: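 Primary human lung bronchial epithelial cells; compound exposure 24 h; TGF-b1 by ELISA; bidirectional fit, DMSO baseline. Parallel SRB total-protein staining for cytotoxicity.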

[17] = read-out: Plasminogen activator inhibitor-1 (PAI1), SERPINE1 (gene 5054); experiment: BSK_BE3C_PAI1: BioMAP Diversity Plus: BE3C Assay for Plasminogen activator inhibitor-1 (PAI1) Biomarker Activity (AID 2283037); details: primary human bronchial epithelial cells; actives raise or lower the signal
Summary of the method: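 Primary human lung bronchial epithelial cells; chemical dosing; 24 h; PAI-1 measured by ELISA; bidirectional fit referenced to DMSO as negative control.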

[18] = read-out: urokinase plasminogen activator (uPA), PLAU (gene 5328); experiment: BSK_BE3C_uPA: BioMAP Diversity Plus: BE3C Assay for urokinase plasminogen activator (uPA) Biomarker Activity (AID 2283038); details: primary human bronchial epithelial cells; actives raise or lower the signal
Summary of the method: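 ELISA read-out of uPA in human lung primary bronchial epithelial cultures, 24 h post-dosing. Gain or loss of signal fitted bidirectionally relative to DMSO baseline; cytotoxicity checked in parallel cultures via SRB total protein stain.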

[19] = read-out: Urokinase-type plasminogen activator receptor (uPAR), PLAUR (gene 5329); experiment: BSK_BE3C_uPAR: BioMAP Diversity Plus: BE3C Assay for Urokinase-type plasminogen activator receptor (uPAR) Biomarker Activity (AID 2283039); details: primary human bronchial epithelial cells; actives raise or lower the signal
Summary of the method: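 Human bronchial epithelial primary cells; chemical exposure 24 h; uPAR by ELISA; bidirectional fit vs DMSO control.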

[20] = read-out: Interleukin-6 (IL6), IL6 (gene 3569); experiment: BSK_CASM3C_IL6: BioMAP Diversity Plus: CASM3C Assay for Interleukin-6 (IL6) Biomarker Activity for (AID 2283040); details: primary human coronary artery smooth muscle cells; actives raise or lower the signal

Measured: AC50

COP(=S)(OC)Oc1c(Cl)cc(C)cc1Cl
active: [3] 30.3 µM | [5] 37.5 µM | [6] 33.4 µM | [7] 20 µM | [13] 26.9 µM
inactive: all other assays above

C[C@]12CCC(=O)C[C@@H]1CC[C@@H]1[C@@H]2CC[C@]2(C)[C@@H](O)CC[C@@H]12
active: [3] 20.9 µM
not listed: [8]
inactive: all other assays above

COc1cc(-c2ccc(N)c(OC)c2)ccc1N
active: [4] 4.7 µM
inactive: [1] | [2] | [3] | [4] | [5] | [6] | [7] | [8] | [9] | [10] | [11] | [12] | [13] | [14] | [15] | [16] | [17] | [18] | [19] | [20]

C(=NC1CCCCC1)=NC1CCCCC1
active: [1] 28.7 µM | [3] 8.96 µM | [4] 36.5 µM | [5] 37.3 µM | [6] 5.42 µM | [7] 5.35 µM | [8] 33.4 µM | [10] 8.81 µM | [12] 20 µM | [13] 7.64 µM | [14] 20 µM | [15] 36.3 µM | [18] 31.8 µM | [19] 20 µM | [20] 36.8 µM
inactive: [2] | [9] | [16] | [17]

CCOP(=S)(OCC)SCCS(=O)(=O)CC
inactive: all assays above

CCOC(=O)/C=C(C)/C=C/C[C@@H](C)CCCC(C)C
inactive: [2] | [4] | [5] | [8] | [17]
active: [1] 30.8 µM | [3] 36.4 µM | [6] 25.2 µM | [7] 34.3 µM | [9] 5.42 µM | [10] 31.8 µM | [11] 33 µM | [12] 20 µM | [13] 30.6 µM | [14] 20 µM | [15] 30 µM | [16] 20 µM | [18] 20 µM | [19] 20 µM | [20] 30.7 µM

CC(C)(C)CC(C)(C)c1ccc(O)cc1
inactive: [2] | [9] | [11]
active: [1] 12.4 µM | [3] 7.28 µM | [4] 33.7 µM | [5] 6.71 µM | [6] 11.4 µM | [7] 9.01 µM | [10] 9.65 µM | [12] 19.3 µM | [13] 7.98 µM | [14] 16.6 µM | [15] 34.5 µM | [16] 14.7 µM | [17] 30.9 µM | [18] 26.6 µM | [19] 30 µM | [20] 12 µM

CCN1CCC2(CC1)COc1cc3c(cc12)N(C(=O)c1ccc(-c2ccc(-c4nnc(C)o4)cc2C)cc1)CC3
inactive: [2] | [4] | [9] | [11] | [16]
active: [1] 32.3 µM | [3] 6.23 µM | [5] 6.51 µM | [6] 12 µM | [7] 23.1 µM | [8] 12.9 µM | [10] 18.7 µM | [12] 10.5 µM | [13] 27.8 µM | [14] 14.4 µM | [15] 23.8 µM | [17] 12.5 µM | [18] 18.7 µM | [19] 18.7 µM | [20] 31.7 µM

O=C(OC1CCCCC1)c1ccccc1C(=O)OC1CCCCC1
active: [3] 10.9 µM | [4] 4.58 µM | [5] 5.63 µM | [6] 9.57 µM | [7] 13 µM | [10] 13 µM | [11] 9.97 µM | [12] 13 µM | [13] 20.9 µM | [14] 20.9 µM
inactive: all other assays above

CC12CC1(C)C(=O)N(c1cc(Cl)cc(Cl)c1)C2=O (configuration not stated)
inactive: all assays above

CCOP(=S)(OCC)Oc1nc(Cl)c(Cl)cc1Cl
active: [3] 30.2 µM | [5] 39 µM | [6] 32 µM | [13] 15.8 µM
inactive: all other assays above

CC(=O)C(Cl)C(=O)N(C)C (configuration not stated)
active: [5] 37.5 µM | [6] 15.6 µM | [12] 26.9 µM | [13] 24.3 µM | [14] 20 µM
not listed: [8]
inactive: all other assays above
